{
  "source": "PubChem BioAssay AID651784",
  "about": "(National Center for Advancing Translational Sciences (NCATS), 2012)",
  "test": "Acumen qHTS Assay for Inhibitors of the mTORC1 Signaling Pathway in MEF (Tsc2-/-, p53-/-) Cells: Hit Validation;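 note: phospho-rpS6 Ser235/236 immunofluorescence normalized to propidium iodide cell count; nearly all actives have a fitted effect of over 65% in size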;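 for activity change, negative = inhibition: cells exposed to compound for 24 hours; plate controls were DMSO for no effect and 7.5 nM rapamycin control for full effect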",
  "settings": "Acumen imaging; activity change, negative = inhibition: at 37.3 µM (top of the series)",
  "note": "Inconclusive results are not listed. Calls of active or inactive are those of the source. Calls come from the whole dose curve; as a rule, active = well fitted inhibition curve with a large enough effect; inconclusive = small, poorly fitted or top-dose-only effect; inactive = no such curve, though single readings can be large or run the other way. Potency is the fitted concentration of half-maximal effect.",
  "data": [
    {"smiles": "Cc1ccc(C(=O)c2cn(CC(=O)NCc3ccccc3Cl)c3nc(C)ccc3c2=O)cc1", "values": [
      {"measurement": "activity change, negative = inhibition", "result": -14.2, "unit": "%"}
    ]},
    {"smiles": "Cc1ccc(-c2nn(C)c(=O)c3ccccc23)cc1S(=O)(=O)NCCCN(C)C", "values": [
      {"measurement": "activity change, negative = inhibition", "result": 5.39, "unit": "%"}
    ]},
    {"smiles": "CCCCOc1ccc(Cn2c(=O)sc3ccccc32)cc1", "values": [
      {"measurement": "activity change, negative = inhibition", "result": -17, "unit": "%"}
    ]},
    {"smiles": "CCC(C)S(=O)(=O)c1oc(-c2cccs2)nc1S(=O)(=O)c1ccccc1", "note": "(stereo unspecified)", "values": [
      {"measurement": "Potency", "result": "0.927 µM (active)"}
    ]},
    {"smiles": "CC1CCCN(CCCNC(=O)c2cc3c(Cl)nc4ccccc4c3s2)C1", "note": "(stereo unspecified)", "values": [
      {"measurement": "activity change, negative = inhibition", "result": -16.9, "unit": "%"}
    ]},
    {"smiles": "CCS(=O)(=O)c1ncc(Cl)c(C(=O)NCc2ccccc2)n1", "values": [
      {"measurement": "Potency", "result": "6.56 µM (active)"}
    ]},
    {"smiles": "CCS(=O)(=O)c1oc(-c2ccc(F)cc2)nc1S(=O)(=O)c1ccc(Br)cc1", "values": [
      {"measurement": "Potency", "result": "4.14 µM (active)"}
    ]},
    {"smiles": "COc1ccc(OC)c(NC(=O)c2nc(S(=O)(=O)Cc3ccc(F)cc3)ncc2Cl)c1", "values": [
      {"measurement": "Potency", "result": "2.07 µM (active)"}
    ]},
    {"smiles": "CCC1CCc2nc3sc(C(=O)Nc4cccc(F)c4)c(N)c3cc2C1", "note": "(stereo unspecified)", "values": [
      {"measurement": "Potency", "result": "5.21 µM (active)"}
    ]},
    {"smiles": "CCCN1C(=O)C(Cc2nc3ccccc3c(=O)n2CC)c2ccccc21", "note": "(stereo unspecified)", "values": [
      {"measurement": "activity change, negative = inhibition", "result": -1.87, "unit": "%"}
    ]},
    {"smiles": "COc1cc(Nc2nc(SCC(=O)c3ccc(Cl)c(Cl)c3)nc3ccccc23)cc(OC)c1", "values": [
      {"measurement": "activity change, negative = inhibition", "result": -51.7, "unit": "%"}
    ]},
    {"smiles": "Cc1cc(C)cc(Nc2cc(C(=O)NCCCN(C)C3CCCCC3)c3ccccc3n2)c1", "values": [
      {"measurement": "activity change, negative = inhibition", "result": -88.5, "unit": "%"}
    ]},
    {"smiles": "CCCCOc1ccc(CN2C(=O)C(=O)c3cc(Br)cc(C)c32)cc1OC", "values": [
      {"measurement": "Potency", "result": "4.65 µM (active)"}
    ]},
    {"smiles": "COc1ccc(CNC(=O)C2CCN(c3nc4ccc(C)cc4[nH]3)CC2)cc1", "values": [
      {"measurement": "activity change, negative = inhibition", "result": 22.4, "unit": "%"}
    ]},
    {"smiles": "COc1ccc(S(=O)(=O)NCCc2csc3nc(-c4ccc(Cl)cc4)nn23)cc1C", "values": [
      {"measurement": "Potency", "result": "11.7 µM (active)"}
    ]},
    {"smiles": "Fc1ccc(Nc2nc3nonc3nc2Nc2cccc(C(F)(F)F)c2)cc1", "values": [
      {"measurement": "Potency", "result": "1.85 µM (active)"}
    ]},
    {"smiles": "CCc1ccc(NC(=O)C2CCCN(S(=O)(=O)c3c(C)noc3/C=C/N(C)C)C2)cc1", "note": "(stereo unspecified)", "values": [
      {"measurement": "activity change, negative = inhibition", "result": -73.7, "unit": "%"}
    ]},
    {"smiles": "CC1=C(C(=O)OC2CCCC2)C(c2ccccc2Cl)CC(=O)N1", "note": "(stereo unspecified)", "values": [
      {"measurement": "activity change, negative = inhibition", "result": -10.6, "unit": "%"}
    ]},
    {"smiles": "CCN1CCN(C(=O)Cn2ncc3c4ccccc4n(Cc4c(C)cc(C)cc4C)c3c2=O)CC1", "values": [
      {"measurement": "activity change, negative = inhibition", "result": -17.5, "unit": "%"}
    ]},
    {"smiles": "CCc1ccccc1NC(=O)CSCc1cnn(-c2ccccc2)c1-n1cccc1", "values": [
      {"measurement": "activity change, negative = inhibition", "result": 14.7, "unit": "%"}
    ]},
    {"smiles": "Cc1cccc(C(=O)Nc2c3c(nn2-c2ccc(Cl)cc2)CS(=O)(=O)C3)c1", "values": [
      {"measurement": "activity change, negative = inhibition", "result": 12.6, "unit": "%"}
    ]},
    {"smiles": "NC(=O)c1ccc(-c2nc(-c3ccc4c(c3)OCO4)c(-c3ccccn3)[nH]2)cc1", "values": [
      {"measurement": "activity change, negative = inhibition", "result": -5.7, "unit": "%"}
    ]},
    {"smiles": "CCc1ccc(-n2c(=O)c3c4c(sc3n(CC(=O)c3ccc(F)cc3)c2=O)CCC4)cc1", "values": [
      {"measurement": "activity change, negative = inhibition", "result": -153, "unit": "%"}
    ]},
    {"smiles": "O=C(Cn1c(=O)c2ccccc2n(CC(=O)Nc2ccc(Cl)cc2)c1=O)NCCc1ccccc1", "values": [
      {"measurement": "activity change, negative = inhibition", "result": 0.576, "unit": "%"}
    ]},
    {"smiles": "COc1ccc(Cn2c(C(=O)O)c(CNCc3ccc(SC)cc3)c3ccc(OC)cc32)cc1", "values": [
      {"measurement": "activity change, negative = inhibition", "result": -12.2, "unit": "%"}
    ]},
    {"smiles": "CCNc1nc2c(c(=O)[nH]c(=O)n2C)n1CC(O)COc1ccc(Cl)cc1Cl", "note": "(stereo unspecified)", "values": [
      {"measurement": "Potency", "result": "0.147 µM (active)"}
    ]},
    {"smiles": "CC(C)Cc1ccc(S(=O)(=O)N2CCC(c3ccncc3)CC2)cc1", "values": [
      {"measurement": "Potency", "result": "4.65 µM (active)"}
    ]},
    {"smiles": "CCCCOc1cccc(C(=O)N2CCN(CCc3ccncc3)CC2)c1", "values": [
      {"measurement": "activity change, negative = inhibition", "result": 0.726, "unit": "%"}
    ]},
    {"smiles": "CCN(c1ccccc1)S(=O)(=O)c1ccc(NC(=O)c2nc(S(C)(=O)=O)ncc2Cl)cc1", "values": [
      {"measurement": "Potency", "result": "4.14 µM (active)"}
    ]},
    {"smiles": "COc1ccc(NC(=O)c2c(C)oc3ccc(O)c(CN4CCCC(C)C4)c23)cc1Cl", "note": "(stereo unspecified)", "values": [
      {"measurement": "Potency", "result": "9.27 µM (active)"}
    ]},
    {"smiles": "COc1ccc(C2=NS(=O)(=O)N(C)C(C(=O)Nc3ccc(OC(F)(F)F)cc3)=C2)cc1", "values": [
      {"measurement": "activity change, negative = inhibition", "result": 2.76, "unit": "%"}
    ]},
    {"smiles": "CCOC(=O)c1sc2ccccc2c1S(=O)(=O)Nc1ccc(CC)cc1", "values": [
      {"measurement": "activity change, negative = inhibition", "result": -9.52, "unit": "%"}
    ]},
    {"smiles": "CC(C)(C)c1ccc(C2NC(=O)c3n[nH]c(-c4cccs4)c32)cc1", "note": "(stereo unspecified)", "values": [
      {"measurement": "activity change, negative = inhibition", "result": -6.84, "unit": "%"}
    ]},
    {"smiles": "O=C(CN(CCc1ccccc1)S(=O)(=O)c1ccccc1)NCc1ccc(Cl)cc1", "values": [
      {"measurement": "activity change, negative = inhibition", "result": -3.71, "unit": "%"}
    ]},
    {"smiles": "CCOc1ccccc1NC(=O)CN1C(=O)C(=O)c2ccccc21", "values": [
      {"measurement": "Potency", "result": "18.5 µM (active)"}
    ]},
    {"smiles": "CCOc1ccc(CCNCc2c(C(=O)O)n(Cc3ccc(C)cc3)c3cc(OC)ccc23)cc1", "values": [
      {"measurement": "activity change, negative = inhibition", "result": -26.5, "unit": "%"}
    ]},
    {"smiles": "Cc1cccc(C)c1Nc1sc(C(=O)c2ccccc2)c(N)c1S(=O)(=O)c1ccccc1", "values": [
      {"measurement": "Potency", "result": "2.61 µM (active)"}
    ]},
    {"smiles": "CCCN(c1ccccc1CC)S(=O)(=O)c1ccc2c(c1)CC(C)N2C(=O)C1CC1", "note": "(stereo unspecified)", "values": [
      {"measurement": "Potency", "result": "0.521 µM (active)"}
    ]},
    {"smiles": "Cc1nc2scc(C)n2c(=O)c1S(=O)(=O)Nc1ccc(N2CCOCC2)c(Cl)c1", "values": [
      {"measurement": "Potency", "result": "1.47 µM (active)"}
    ]},
    {"smiles": "Cc1ccc(-n2ncc(C(=O)NCCCN3CCc4ccccc4C3)c2C2CCN(C(=O)OC(C)(C)C)CC2)c(C)c1", "values": [
      {"measurement": "activity change, negative = inhibition", "result": -11.4, "unit": "%"}
    ]},
    {"smiles": "O=C(CC(NCc1cccnc1)C(=O)O)Nc1ccc(O)cc1", "note": "(stereo unspecified)", "values": [
      {"measurement": "activity change, negative = inhibition", "result": 5.37, "unit": "%"}
    ]}
  ]
}
